In all, about 360,000 compounds went through this assay and about 3,600 (1%) were called active. Many of the other results were omitted from the sample, so actives are more common in it than they were. Values without a mark were called inactive.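 Rule for the calls: active = compounds whose plate-normalised and pattern-corrected inhibition of the luciferase reporter signal at the single screening dose is 50% or more; inactive = the rest.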

The test is described as follows: inhibitors of TROY-driven NF-kB signaling, primary screen, Q293 LMP1-TROYcd cells, NF-kB luciferase, uHTS (AID 1347056). The conditions noted are these: Q293 LMP1-TROYcd NF-kB luciferase reporter, 4 h; at 10 µM; stronger effect = higher value.
Consider `CC1(Cc2ccccc2C#N)C(=O)Nc2ccc(-c3ccc4[nH]ccc4c3)cc21` (stereo unspecified), for which the inhibition is 24.8%.

As to `CCN(C(=O)CSc1nnnn1-c1ccccc1OC)C1CCS(=O)(=O)C1` (stereo unspecified), the inhibition was -12.8%.

For the compound `COc1cccc(OCc2cc(/C=N/NC(=O)c3nc(Cl)c(Cl)c(N)c3Cl)ccc2OC)c1`, the inhibition was 11.1%.

As to `CC(C)C[C@H]1CNC(=O)C(=O)N1C[C@H]1CCCN1C[C@H](Cc1ccc(O)cc1)N1C[C@H](CC(C)C)N(CC2CCCCCC2)C(=O)C1=O`, the inhibition is -20.6%.

Take `O=C(CNC(=O)C(c1ccccc1)c1ccccc1)N/N=C\c1ccc2c(c1)OCO2`: the inhibition is -30.7%.

For the compound `Cc1ccccc1OCCC(=O)Nc1c(C)n(C)n(-c2ccccc2)c1=O`, the inhibition is 1.55%.

Regarding `Cc1ccc(S(=O)(=O)N2CCC(C(=O)N[C@@H](C)C(=O)NCc3ccco3)CC2)cc1`, the inhibition was 13.7%.

Turning to `COC(=O)[C@H](Cc1ccccc1)NC(=O)[C@@H]1C[C@H]1[C@@H](NC(=O)OCc1ccccc1)c1ccccc1`, the inhibition is 5.51%.

With `N#Cc1cccc(NC(=O)COC(=O)c2ccccc2C(=O)c2ccc(Cl)c([N+](=O)[O-])c2)c1`, the inhibition was 66.1% (active).

Consider `CCC(=NC1CC(C)(C)NC(C)(C)C1)C1=C(O)CC(C)(C)CC1=O`, for which the inhibition is -0.72%.

`O=C(O)c1cccnc1Sc1ncnc2sc3c(c12)CCC3`: the inhibition is 10.5%.

Take `CCC[C@H]1CCCC/C=C\CCCC(=O)OCCN1C(=O)OC(C)(C)C`: the inhibition was 12.2%.

Consider `CCn1c(SCc2cccc(C(=O)O)c2)nnc1-c1ccc(Cl)cc1`, for which the inhibition was 6.17%.

`Cc1ccc(OCCCC(=O)NC(C)c2ccccc2)c(C)c1` (stereo unspecified): the inhibition is -19.3%.

Regarding `COc1ccc(-c2c(C)cc3oc(=O)cc(-c4ccccc4)c3c2C)cc1C=O`, the inhibition was 50.3% (active).

As to `CC(Sc1nncn1C)C(=O)Nc1cc(C(F)(F)F)ccc1N1CCOCC1` (stereo unspecified), the inhibition was -8.48%.

For the compound `O=C(NCc1nnc(SCC(=O)N2CCC(Cc3ccccc3)CC2)o1)c1ccco1`, the inhibition is 3.48%.

`Cc1ccc(NS(=O)(=O)c2ccc(-c3ccc(=O)[nH]n3)o2)c(C)c1`: the inhibition is -3.14%.

`Cc1ccc(OCCCC(=O)Nc2ccc(N3CCOCC3)cc2)cc1`: the inhibition is 6.99%.

Take `C(=N\Nc1ccc2ccccc2n1)/c1ccc2c(c1)OCO2`: the inhibition was 69.8% (active).

With `O=C(CN(Cc1ccccc1)C(=O)CCC(=O)Nc1ccccn1)NCCc1ccccc1`, the inhibition was -13.3%.

Consider `CCc1ccccc1NC(=O)CN(c1ccc(OC)cc1OC)S(=O)(=O)c1ccccc1[N+](=O)[O-]`, for which the inhibition is 1.82%.

For the compound `NC(=NC(=O)c1ccccc1)N1CCOCC1`, the inhibition is -4.29%.

As to `O=C(NNc1ccccc1Cl)C(O)(c1cccc(C(F)(F)F)c1)c1cccc(C(F)(F)F)c1`, the inhibition is 54.1% (active).

In the case of `CCCCN1Cc2c(nc3cc(-c4ccccc4)[nH]n3c2=O)C1=O`, the inhibition is 6.47%.

Take `CC1=CC=CN2C1=NC(=O)CC2(C)C(=O)N(CC(=O)NC1CCCC1)c1ccccc1C` (stereo unspecified): the inhibition was 6.68%.

For the compound `CSCCNCc1cn(-c2ccc(F)cc2F)nc1-c1ccccc1C`, the inhibition was 1.03%.

As to `CC(=O)c1c(C)[nH]c(C(=O)COC(=O)c2cccc(S(=O)(=O)N(C)c3ccccc3)c2)c1C`, the inhibition was 71% (active).

Regarding `Cc1ccc(S(=O)(=O)N2CCCCC2)cc1NC(=O)CCNC(=O)c1ccccc1`, the inhibition was -24.1%.

As for `CCCC(C)C(=O)NCc1ccncc1` (stereo unspecified), the inhibition is 8.22%.

Regarding `CC(OC(=O)CNC(=O)c1ccc(Cl)c([N+](=O)[O-])c1)C(=O)NCc1ccco1` (stereo unspecified), the inhibition is -1.1%.

On to `Cc1ccc(-c2nc3ccc(Br)cn3c2Cc2ccccc2C(F)(F)F)cc1`, for which the inhibition was -33.5%.

As for `O=C(O)CCCC(=O)Nc1ccccc1-n1ccnc1`, the inhibition was 13%.

Take `Cc1ccc(SC(CC(=O)c2ccc(C(C)(C)C)cc2)C(=O)O)cc1` (stereo unspecified): the inhibition was 14.6%.

As for `O=C(NCCN1CCOCC1)c1ccc(/C=C2\Sc3ccccc3N(Cc3ccc(F)cc3)C2=O)cc1`, the inhibition is 51% (active).

Regarding `CCCc1cc(=O)[nH]c(SCC(=O)Nc2sc3c(c2C#N)CCCC3)n1`, the inhibition is -13.3%.

For `CCCCn1c(N)c(N(CCC(C)C)C(=O)c2ccc(COc3ccccc3)o2)c(=O)[nH]c1=O`, the inhibition was -19.5%.

`CSc1ncnc2c1ncn2CC(=O)C1CCC2C3CCC4=CC(=O)CCC4(C)C3CCC12C` (stereo unspecified): the inhibition was 76.2% (active).

`COc1ccc(C(=O)O)cc1S(=O)(=O)NCc1cccnc1`: the inhibition was -5.43%.

Take `COc1ccccc1-n1nnnc1S(=O)(=O)Cc1ccc(Cl)cc1`: the inhibition was 68.3% (active).

For `Cc1ccnc(NC(=O)c2ccc(Cl)c([N+](=O)[O-])c2)c1`, the inhibition was -25.6%.

As for `O=C(CN1C(=O)/C(=C\c2ccccc2F)SC1=S)Nc1nc2ccccc2s1`, the inhibition is 68.3% (active).

`COCCNC(=O)CN1C(=O)CSc2ncccc21`: the inhibition was -20.5%.

As to `COc1ccc(S(=O)(=O)N(C)C[C@H]2Oc3ccc(NS(=O)(=O)c4cccs4)cc3CC(=O)N([C@H](C)CO)C[C@H]2C)cc1`, the inhibition was -24.6%.

For `c1ccc(Cc2c(-c3ccco3)nc3c4ccccc4ccn23)cc1`, the inhibition was 3.44%.

For the compound `O=C(Cn1c(-c2cscn2)nc2ccccc21)Nc1ccc(Cl)cc1`, the inhibition is 6.66%.

As to `COc1ccccc1CN(C)c1nnnn1-c1ccccc1`, the inhibition is 7.2%.

On to `CCCNC(=O)c1cc(C2CCCCN2S(=O)(=O)c2ccc(C#N)cc2)on1` (stereo unspecified), for which the inhibition is -10.6%.

Regarding `CCN1CCN(CCNC(=O)c2ccc3c(c2)NC(=O)/C(=C\c2cccc(Cl)c2)S3)CC1`, the inhibition was 2.74%.

Regarding `CC(=O)Nc1cccc(-c2cc(NC(C)=O)c3ncc(-c4ccccc4)n3c2)c1`, the inhibition was 80.3% (active).

Regarding `C/C(=N\NS(=O)(=O)c1ccc(Cl)cc1)c1ccc(NC(=O)c2ccco2)cc1`, the inhibition was -42.5%.

For the compound `O=C(O)c1cc(S(=O)(=O)N(Cc2ccccc2)c2cccc(C(F)(F)F)c2)ccc1Cl`, the inhibition is 3%.

In the case of `CN(C(=O)CN1C(=O)S/C(=C\c2ccccc2F)C1=O)C1CCS(=O)(=O)C1` (stereo unspecified), the inhibition is 6.08%.

Turning to `COc1ccc(/C(O)=C2/C(=O)C(=O)N(c3nc(C)c(C)s3)C2c2ccco2)cc1` (stereo unspecified), the inhibition was -21.4%.

For `CC(C)CN(C(=O)CN1CCN(S(=O)(=O)c2ccccc2)CC1)c1c(N)n(CC(C)C)c(=O)[nH]c1=O`, the inhibition is 3.32%.

With `Cc1ccc(CNCc2ccc3c(c2)OCO3)c(C)c1`, the inhibition is -5.84%.

As to `CC1CCCCC1NC(=O)Cn1cnc2c1c(=O)n(C)c(=O)n2C` (stereo unspecified), the inhibition was -7%.

On to `CC(=O)Nc1c2c(nn1-c1cccc(C)c1)CSC2`, for which the inhibition is -5.25%.

As for `Cn1nccc1C(=O)NC1CCCc2c1cnn2-c1ccc(F)cc1F` (stereo unspecified), the inhibition was 28%.

With `COc1ccc(-c2nn(-c3ccccc3)cc2/C=C2/SC(=S)N(CCCC(=O)O)C2=O)c(C)c1`, the inhibition is 58% (active).

For `S=C(NCCCc1cnc[nH]1)NCCCN(Cc1ccc(Cl)c(Cl)c1)c1ccc(Br)cn1`, the inhibition is 8.84%.

By inhibition is commonly meant the relative decrease from the control value, in per cent.

For the origin of these results see PubChem BioAssay AID1347056 (Sanford-Burnham Center for Chemical Genomics, 2019).
